Reference: PubChem BioAssay AID720566 (Broad Institute, 2013)
Potency and affinity values are given separately.

target: Protein disulfide-isomerase A6 (Homo sapiens) (UniProt Q15084); test: reduced insulin turbidity driven by ERp5 (PDIA6) – biochemical, absorbance 650 nm, cherry-picked samples, dose response (AID 720566); details: Recombinant ERp5 insulin aggregation; series mostly up to 35 µM; activity change, negative = inhibition: at the top concentration;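 further: negative values mean less insulin aggregation so ERp5 inhibition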
Sequence (Q15084 whole entry, looked up): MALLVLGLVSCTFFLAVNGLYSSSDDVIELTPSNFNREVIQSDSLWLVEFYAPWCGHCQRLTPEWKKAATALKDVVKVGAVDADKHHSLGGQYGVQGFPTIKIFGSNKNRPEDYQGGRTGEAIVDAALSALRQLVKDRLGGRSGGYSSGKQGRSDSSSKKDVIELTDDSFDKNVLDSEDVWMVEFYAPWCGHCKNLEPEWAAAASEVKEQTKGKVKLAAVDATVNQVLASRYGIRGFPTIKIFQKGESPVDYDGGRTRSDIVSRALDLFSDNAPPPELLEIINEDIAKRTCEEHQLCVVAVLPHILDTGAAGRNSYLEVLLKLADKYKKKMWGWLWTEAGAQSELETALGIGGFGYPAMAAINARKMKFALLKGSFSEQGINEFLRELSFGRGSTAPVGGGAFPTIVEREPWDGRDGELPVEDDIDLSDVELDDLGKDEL

Activity change, negative = inhibition, inactive:
COc1cccc(CC(=O)NNC(=O)CN(C)S(=O)(=O)c2ccc(C)cc2)c1 6%
CC(=O)Nc1ccc2c(c1)C(=O)N(C)[C@@H]1CC[C@@H](CC(=O)NCC3CC3)O[C@H]1CO2 4.34%
COc1ccc(-c2csc(NC(=O)C3CCN(C(=O)c4ccc(F)cc4)CC3)n2)cc1OC 6.23%
CN(CC(=O)Nc1ccc(F)c(F)c1F)C(=O)c1cc(-c2ccncc2)nc2ccccc12 5.55%
COc1ccc2c3c([nH]c2c1)[C@@H](CO)N(C(=O)c1ccc(F)cc1)CC31CCN(C(=O)Nc2cccc(F)c2)CC1 6.85%
CC(C)C(NC(=O)c1ccc(F)cc1)C(=O)N1CCOCC1 (stereo not drawn) 21.2%
C[C@@H]1CN([C@H](C)CO)C(=O)c2cc(NC(=O)Nc3cccc4ccccc34)ccc2O[C@@H]1CN(C)C(=O)Nc1cccc2ccccc12 10.4%
O=C(NC1CCCC1)[C@@H]1[C@@H](CO)[C@@H]2Cn3c(ccc(-c4cccnc4)c3=O)[C@H]1N2CC1CC1 2.79%
Cc1ccc(S(=O)(=O)N2CCN(C(=O)CCc3nc4ccccc4c(=O)[nH]3)CC2)c(C)c1 22.1%
C[C@@H]1CN([C@H](C)CO)C(=O)c2cc(NC(=O)Nc3ccc(C(F)(F)F)cc3)ccc2O[C@@H]1CN(C)S(=O)(=O)c1ccc(F)cc1 -0.372%
O=C(Nc1ccncc1)C1CCN(S(=O)(=O)c2cccc(C(F)(F)F)c2)CC1 -7.36%
C[C@H]1CN([C@@H](C)CO)C(=O)Cc2cc(NC(=O)Nc3cccc4ccccc34)ccc2O[C@H]1CN(C)Cc1ccc(C(F)(F)F)cc1 4.47%
O=C(C[C@H]1C[C@@H]2c3cc(NC(=O)NC4CCCC4)ccc3O[C@@H]2[C@@H](CO)O1)NCc1ccc(Cl)cc1 -3.35%
CCC1(CC)NC(=O)N(CC(=O)OC(C)C(=O)Nc2ccc(NC(C)=O)cc2)C1=O (stereo not drawn) 8.27%
CCC(=O)Nc1ccc2c(c1)C(=O)N(C)[C@H]1CC[C@@H](CC(=O)NCC3CC3)O[C@@H]1CO2 1.25%
CCN1[C@@H]2c3ccc(-c4ccccc4)c(=O)n3C[C@@H]2[C@@H](CO)[C@@H]1C(=O)NCC(F)(F)F 6.08%
COc1ccc2c3c([nH]c2c1)[C@H](CO)N(C(=O)c1ccc(F)cc1)CC31CCN(C(=O)Nc2cccc(F)c2)CC1 7.81%
CC(C)C#Cc1cnc2c(c1)C(=O)N([C@@H](C)CO)C[C@@H](C)[C@H](CN(C)C(=O)c1ccccc1F)O2 4.66%
O=C(NNC(=O)c1ccc2ccccc2c1)Nc1ccc(F)cc1 -2.38%
COc1cccc(C(=O)OCC(=O)c2[nH]c(C)c(C(C)=O)c2C)c1 -24.1%
Cc1cccc(Oc2ccc(NS(=O)(=O)c3ccc(C)c(C(=O)O)c3)cc2)c1 -4.87%
CC(C)CC#Cc1cnc2c(c1)C(=O)N([C@H](C)CO)C[C@H](C)[C@H](CN(C)Cc1ccccc1C(=O)O)O2 -14% [at 30 µM]
O=C(Nc1ccncc1)C1CC(=O)N(c2ccccc2)C1 (stereo not drawn) 23.2%
C[C@H]1CN([C@@H](C)CO)C(=O)c2cccc(NC(=O)c3nc4ccccc4s3)c2O[C@@H]1CN(C)C(=O)Nc1ccc(C(F)(F)F)cc1 4.47%
CCN(c1ccccc1)S(=O)(=O)c1ccc(OC)c(NC(=O)c2c(C)noc2C)c1 -6.23%
O=C(NCCCN1CCCC1)c1ccc(CS(=O)(=O)c2c(Cl)cccc2Cl)o1 -2.6%
O=C(COC(=O)CCc1nc2ccccc2c(=O)[nH]1)Nc1c(Cl)cccc1C(F)(F)F 13.4%
COc1ccc(S(=O)(=O)N(C)C[C@@H]2Oc3ccc(NC(=O)c4ccncc4)cc3C(=O)N([C@H](C)CO)C[C@@H]2C)cc1 -5.69%
COCC(=O)N(C)C[C@H]1Oc2cc(C#CC(C)(C)O)ccc2S(=O)(=O)N([C@@H](C)CO)C[C@@H]1C 2.99%
COCCNC(=O)c1ccccc1NS(=O)(=O)c1ccc(C)c([N+](=O)[O-])c1 25%
C[C@H](CO)N1C[C@H](C)[C@H](CN(C)Cc2ccc(C(F)(F)F)cc2)Oc2ccc(NC(=O)Nc3cccc4ccccc34)cc2CC1=O 7.63%
Cn1c(COc2ccccc2)nnc1SCC(=O)Nc1nnc(C2CC2)s1 20%
CCCNC(=O)C[C@H]1C[C@@H]2c3cc(NC(=O)CC4CC4)ccc3O[C@@H]2[C@@H](CO)O1 -10.3%
